Screens (PubChem)
An excerpt weighted towards active compounds, which were near 21% of everything screened.
Sm TGR block: qHTS Assay for the Inhibitors of Schistosoma Mansoni Peroxiredoxins | Schistosoma mansoni thioredoxin glutathione reductase (TGR), Q962Y6 | purified TGR, DTNB reduction, TNB absorbance 405 nm | Potency, µM (highest dose often 114 µM), most hits filed as inhibitors | 360,000 compounds, 3% hits; note: nearly all actives have a fitted effect of over 60% in size
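TGR 20 nM + NADPH 100 uM (dispensed conc.), cpd preinc 15 min RT; start with NADPH (500 uM addition) then DTNB (15 mM addition). Kinetic TNB absorbance, 405 nm filter. Four-parameter Hill fit across titration.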
Shiga toxin inh: A qHTS for Small Molecule Inhibitors of Shiga Toxin. Vero cells, Shiga toxin protein synthesis inhibition reporter. 290,000 compounds, 9.2% hits. inhibition, % at 38.7 µM; in the data active = inhibition mostly above about 28%, no sharp cut-off; inactive = mostly below about 43%
Pf growth 48h: Primary qHTS for delayed death inhibitors of the malarial parasite plastid, 48 hour incubation. Potency, µM (titrated, usually from 28.7 µM), usual class: inhibitors. AID 504832, 2011. 310,000 compounds, 5.9% hits. P. falciparum luciferase growth in erythrocytes, 48 h
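In quantitative HTS format, infected erythrocytes bearing luciferase-reporter parasites were treated for a single generation at 37 C. Luminescence after adding detection reagent served as the growth measure.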
CHX counter: Cycloheximide Counterscreen for Small Molecule Inhibitors of Shiga Toxin; cell reporter, cycloheximide protein synthesis inhibition counterscreen; 300,000 compounds, 12% hits; max response, %; AID 2314, 2010; in the data active = max response mostly above about 13%, no sharp cut-off; inactive = mostly below about 14%; note: read at 38.3 µM for the half of the compounds with a filed dose
Pf growth 96h: Primary qHTS for delayed death inhibitors of the malarial parasite plastid, 96 hour incubation | 320,000 compounds, 6.9% hits | Potency, µM (series often up to 28.7 µM), most hits filed as inhibitors | P. falciparum luciferase reporter growth, 96 h
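Erythrocytes infected with luciferase-expressing P. falciparum were dispensed at 2% hematocrit and 0.05% parasitemia (final), then incubated with compounds 96 hours at 37 C in 5% CO2. Luminescence after detection reagent addition reported growth.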
NS1 function inh: qHTS Assay for Inhibitors of Influenza NS1 Protein Function | Potency, µM (titrated, usually from 46.1 µM) | 270,000 compounds, 0.4% hits | AID 2326, 2010; calls by dose curve; note: actives are rising curves; nearly all actives have a fitted effect of over 50% in size
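In this qHTS, NS1 from influenza A is expressed in budding yeast, where it slows growth. Cells are switched from glucose to 2% galactose medium (pH 6.0, -URA), treated with compound, and growth recovery is read at OD600.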
Of the large screens only hits and unclear results are named; the others gave an inactive call. Unless noted, calls come from the whole dose curve; as a rule, active = well fitted curve in the direction sought with a large enough effect; inconclusive = small, poorly fitted or top-dose-only effect, or another doubt; inactive = no such curve, though single readings can be large; an effect the other way counts as inactive or inconclusive.

N#Cc1ccc(OCC(=O)N/N=C2\CCc3ccccc32)cc1	Pf growth 96h inconclusive (no result: Pf growth 48h)
Cc1csc2nc(-c3ccc(NS(=O)(=O)c4cccc(F)c4)cc3)cn12	none (no result: Shiga toxin inh, Pf growth 48h, CHX counter, Pf growth 96h, NS1 function inh)
Cc1ccc(C)c(N(C(=O)c2snc(C(N)=O)c2N)C(C(=O)NCC2CCCO2)c2ccc(C)o2)c1 (configuration not stated)	Pf growth 48h inconclusive
CN(CC(=O)Nc1ccc(N2CCOCC2)cc1)C(=O)CCc1ccccc1Cl	Sm TGR block 35µM, Pf growth 48h inconclusive (no result: Shiga toxin inh, CHX counter, NS1 function inh)
Cc1cc(CNC(=O)c2cc(COc3ccc(F)c(F)c3)on2)nn1C	Shiga toxin inh 64, CHX counter 46, Pf growth 96h inconclusive
O=C(Nc1nc2c(s1)C(=O)CCC2)c1ccccc1	CHX counter 43, Pf growth 96h inconclusive
COc1cc(/C=c2\s/c(=C(/C#N)C(=O)N3CCCC3)n(-c3ccccc3)c2=O)ccc1O	none (no result: Pf growth 48h)
COc1cc(/C=N/NC(=O)c2cccc(N3CCCC3=O)c2)ccc1O	CHX counter 24, Pf growth 96h inconclusive
CCN(CC)S(=O)(=O)c1ccc(N2CCOCC2)c(NC(=O)CC23CC4CC(CC(Br)(C4)C2)C3)c1	Pf growth 96h 10µM
OC(Cn1c2ccccc2c2ccccc21)C[n+]1cccc2ccccc21 (configuration not stated)	Pf growth 48h 6.6µM, Pf growth 96h 3.3µM
COc1cc(NS(=O)(=O)c2ccc(Nc3nc(-c4ccccn4)cs3)cc2)nc(OC)n1	none
COc1cc2c(cc1NC(=O)c1cc(-c3ccccn3)nc3ccccc13)oc1ccccc12	NS1 function inh inconclusive
Cc1ccc(-c2nnc(N3CCC(C)CC3)c3ccccc23)cc1C	Pf growth 48h 13µM, Pf growth 96h inconclusive (no result: NS1 function inh)
COCCCNC(=O)C1CCCN(S(C)(=O)=O)C1 (configuration not stated)	Pf growth 96h inconclusive
C=CCOc1ccccc1CN(CCc1ccccc1)C(=O)c1cccc(S(C)(=O)=O)c1	Pf growth 48h inconclusive, Pf growth 96h inconclusive
CCOC(=O)c1cnc(SCc2ccc(C)cc2)nc1N	Shiga toxin inh 106, CHX counter 33, Pf growth 96h 0.052µM
COc1ccc(NC(=O)c2ccccc2-c2ccccc2)c(C)c1	none (no result: Sm TGR block)
COc1ccc(N2CCN(S(=O)(=O)CCNC(=O)c3cc(=O)c4ccccc4o3)CC2)cc1	Pf growth 96h inconclusive
Fc1ccc(OCc2cc(-c3ccccc3)no2)cc1	Shiga toxin inh 89.5, CHX counter 69.4 (no result: Pf growth 48h)
CCCN(C(=O)c1cc2c(s1)-c1c(C)cccc1OC2)c1ccc(OCC)cc1	none (no result: Shiga toxin inh, Pf growth 48h, CHX counter, Pf growth 96h, NS1 function inh)
CCSc1ncc(Cl)c(C(=O)N2CCN(c3ccccc3OC)CC2)n1	none (no result: Shiga toxin inh, Pf growth 48h, CHX counter, Pf growth 96h, NS1 function inh)
CCN(CC)C(=O)c1ccc2c(c1)N(Cc1ccccc1F)C(=O)c1ccccc1S2=O (configuration not stated)	none (no result: Shiga toxin inh, Pf growth 48h, CHX counter, Pf growth 96h, NS1 function inh)
CCc1ccc2nc(N(CCCN(C)C)C(=O)c3ccc(S(=O)(=O)N4CCCC4)cc3)sc2c1	Pf growth 48h inconclusive, Pf growth 96h inconclusive
COc1cc(C(=O)N2CCN(C3CCCCC3)CC2)cc(OC)c1OC	none
COc1ccc(C2=Nn3c(nnc3-c3ccccc3O)SC2)c(OC)c1	none (no result: Sm TGR block, Pf growth 48h, Pf growth 96h, NS1 function inh)
CCOC(=O)c1c(C)nc2sc3c(c2c1-c1ccc(OC)cc1)NC(c1ccc(OC)cc1)NC3=O (configuration not stated)	Pf growth 48h inconclusive, Pf growth 96h 2.6µM
O=C(COc1ccccc1)Nc1nnc(SCc2cc(=O)n3cc(Cl)ccc3n2)s1	none (no result: Shiga toxin inh, Pf growth 48h, CHX counter, Pf growth 96h, NS1 function inh)
Cc1cc(C)nc(Sc2ncnc(N)c2[N+](=O)[O-])n1	Sm TGR block 4µM, Pf growth 48h inconclusive
Cc1ccccc1C(=O)NC(=S)Nc1ccccc1C(=O)O	Pf growth 96h 10µM
O=C(CCNS(=O)(=O)c1ccc(Br)s1)N1CCN(c2ccccc2)CC1	Pf growth 96h 11.7µM
COc1ccc(Cl)cc1-c1nc(-c2ccc(NC(=O)c3cccs3)cc2)no1	Shiga toxin inh 34, CHX counter 85
C[C@@H](CCC(=O)O)C(=O)O	none (no result: Sm TGR block, Shiga toxin inh, Pf growth 48h, CHX counter, Pf growth 96h)
Cc1ccc(NC(=O)CN2C(=O)CCn3nc(-c4cccn4C)cc32)c(Cl)c1	none (no result: Shiga toxin inh, Pf growth 48h, CHX counter, Pf growth 96h, NS1 function inh)
CCOc1ccccc1NC(=O)Nc1ccc2nc(N3CCN(C)CC3)cc(C)c2c1	none (no result: Shiga toxin inh, Pf growth 48h, CHX counter, Pf growth 96h, NS1 function inh)
O=C(CN1CCSC1=NCc1ccccc1)c1ccc(Cl)c(Cl)c1	Pf growth 48h inconclusive, Pf growth 96h 9.3µM
Cc1cc2ccccc2n1CCNC(=O)c1ccc(Br)o1	Sm TGR block 13µM, Shiga toxin inh 28, Pf growth 48h inconclusive, CHX counter 19, Pf growth 96h inconclusive
CC(=O)Oc1ccc(-c2nc3ccccc3c(=O)o2)cc1	Pf growth 48h inconclusive
COCCNC(=O)/C(C#N)=C\c1ccc(CNC(=O)C(=O)Nc2ccc(C)c(C)c2)o1	Pf growth 96h inconclusive (no result: Sm TGR block)
O=C(N/N=C\c1ccc(Cl)s1)c1cccs1	CHX counter 43, Pf growth 96h inconclusive (no result: Pf growth 48h)
Cc1nc(NCCCn2ccnc2)c2oc3ccccc3c2n1	Pf growth 48h inconclusive, CHX counter 16, Pf growth 96h inconclusive, NS1 function inh inconclusive
On1nnc2ccc3ccccc3c21	none
O=C1NCCCC1C(=O)Nc1ccccn1 (configuration not stated)	none
O=C(NCc1ccco1)c1ccc(CS(=O)(=O)Cc2ccc(Cl)cc2)o1	none
Cc1oc(-c2ccccc2F)nc1CS(=O)(=O)CC(=O)N1CCOCC1	Sm TGR block 45µM, Pf growth 96h 9.3µM
CC1=C(C(=O)Nc2ccc(C)cc2C)C(c2ccc([N+](=O)[O-])cc2)n2ncc(C(=O)Nc3ccc(F)cc3)c2N1 (configuration not stated)	none (no result: Shiga toxin inh, Pf growth 48h, CHX counter, Pf growth 96h, NS1 function inh)
c1ccc(-c2nc(-c3ccccn3)nc(-c3ccccn3)n2)nc1	Pf growth 48h inconclusive, Pf growth 96h inconclusive
O=C(Cn1cc2c(n1)CCCC2)N1CCCc2ccccc21	Shiga toxin inh 76, CHX counter 18
Cc1c(Cl)c([N+](=O)[O-])nn1CC(=O)N1CCCc2ccccc21	CHX counter 25, Pf growth 96h inconclusive
COCCn1c(C)cc(/C=N/NC(=O)c2cccnc2)c1C	Shiga toxin inh 69, CHX counter 22
Cc1ccc(NC(=O)c2ccc(F)cc2F)cc1NS(C)(=O)=O	Shiga toxin inh 61
Cc1ccc(C(=O)/C=C/c2ccco2)c(O)c1	Sm TGR block 45µM, Shiga toxin inh 56, CHX counter 37
CN1CCSc2ccc(C(=O)NCc3cccc(Br)c3)cc21	Pf growth 48h inconclusive, CHX counter 11, Pf growth 96h inconclusive
C/C1=C2N=C(/C=C3N=C(/C(C)=C4\[N-]C(C)(C5N=C1C(C)(CCC(=O)NCC(C)OP(=O)([O-])O[C@H]1C(O)C(n6cnc7cc(C)c(C)cc76)O[C@@H]1CO)C5CC(N)=O)C(C)(CC(N)=O)C4CCC(N)=O)C(C)(CC(N)=O)C\3CCC(N)=O)C(C)(C)C/2CCC(N)=O.[CH2-]C1OC(n2cnc3c(N)ncnc32)C(O)C1O.[Co] (some centres not stated)	Pf growth 48h 8.49µM, Pf growth 96h 6.75µM (no result: Sm TGR block, Shiga toxin inh, CHX counter, NS1 function inh)
O=C(c1cc2nc(-c3cccs3)cc(C(F)(F)F)n2n1)N1CCCc2ccccc21	Pf growth 48h inconclusive, CHX counter 20, Pf growth 96h inconclusive
O=S1(=O)N=C(N(CCO)/N=C/c2ccc(Br)cc2)c2ccccc21	none
Cc1ccc(Nc2cc(C)nc(NCc3ccccc3)n2)cc1	Pf growth 48h 0.657µM
Cc1ccc(S(C)(=O)=O)cc1C(=O)OCC(=O)N(Cc1ccccc1)Cc1ccccc1	Pf growth 48h inconclusive, Pf growth 96h inconclusive (no result: Shiga toxin inh, CHX counter, NS1 function inh)
Cc1ccc2nc(CCc3ccc(N)cc3)[nH]c2c1	Pf growth 48h inconclusive, CHX counter 50, NS1 function inh inconclusive (no result: Shiga toxin inh)
Cc1c(Cl)cccc1NC(=O)CNC(=O)CCS(=O)(=O)c1ccc(F)cc1	Sm TGR block 45µM, Pf growth 96h inconclusive (no result: Shiga toxin inh, CHX counter, NS1 function inh)
CSc1nnc(-c2ccccc2N=Cc2c(C)[nH]n(-c3ccc4ccccc4c3)c2=O)c(=O)[nH]1	CHX counter 33
COCCNc1oc(-c2ccccc2Cl)nc1C#N	none (no result: Pf growth 48h)
